Measurements as given in PubChem BioAssay (Tox21).
Several values for one entry are separate records, joined by “and”; a condition that tells them apart may be missing. Identical values can stand only once. Inconclusive results are not listed. Where a call stands in place of a potency, no number is given. A structure can be active in one record and inactive in another. Activity calls are given as the source filed them. Calls come from the whole dose curve; as a rule, active = well fitted curve in the direction sought with a large enough effect in the repeat runs; inconclusive = weak or mixed curves; inactive = no such curve, though single readings can be large; an effect the other way counts as inactive or inconclusive.

How the values were obtained:
[1] = qHTS RealTime-Glo MT Cell Viability Assay in HepG2 cells - 40 hour (AID 1224870); note: nearly all actives have a fitted effect of over 50% in size
How it was run: (§1)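 Real-time viability: cells seeded at 600 per well together with NanoLuc and cell-permeant prosubstrate, compounds added after 5 h incubation. Luminescence tracked at 0, 8, 16, 24, 32 and 40 h of exposure.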

[2] = qHTS RealTime-Glo MT Cell Viability Assay in HEK293 cells - 16 hour (AID 1224872); note: top concentration of the series differs between compounds; nearly all actives have a fitted effect of over 50% in size
How it was run: (§2)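 Luminescence generated by NanoLuc from substrate produced by living HEK293 cells served as the viability signal. Each value reflects the reading at its stated time point during continuous 40 h compound exposure at 37 C.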

[3] = qHTS RealTime-Glo MT Cell Viability Assay in HepG2 cells - 8 hour (AID 1224873); note: nearly all actives have a fitted effect of over 55% in size
How it was run: as §1

[4] = qHTS RealTime-Glo MT Cell Viability Assay in HEK293 cells - 40 hour (AID 1224874); details: RealTime-Glo luminescence; max response: stronger effect = lower value; note: nearly all actives have a fitted effect of over 50% in size
How it was run: (§3)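 600 HEK293 cells per well, dispensed already mixed with RealTime-Glo MT reagents. Compound dosing came 5 h later. The same wells were read for luminescence at 0, 8, 16, 24, 32 and 40 h of exposure at 37 C.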

[5] = A CellTox Green Cytotoxicity Assay to monitor cytotoxicity in HEK293 cells - 24 hour (AID 1224875); note: series mostly up to about 77 µM; nearly all actives have a fitted effect of over 45% in size
How it was run: (§4)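 Dead-cell fluorescence measured kinetically: asymmetric cyanine dye, HEK293, 600 cells/well, 5 h settle, 23 nL cpd/DMSO, 37 C, reads 0–40 h every 8 h.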

[6] = A CellTox Green Cytotoxicity Assay to monitor cytotoxicity in HepG2 cells - 16 hour (AID 1224876); note: nearly all actives have a fitted effect of over 45% in size
How it was run: (§5)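 First, HepG2 cells (600/well) mixed with reagent were plated; second, after 5 h at 37 C they received compounds via pintool; third, fluorescence was measured at 0 h through 40 h at 8 h intervals.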

[7] = qHTS RealTime-Glo MT Cell Viability Assay in HepG2 cells - 32 hour (AID 1224877); note: nearly all actives have a fitted effect of over 55% in size
How it was run: (§6)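 Tox21 10K library screened in qHTS format on HepG2 cells carrying RealTime-Glo reagents. Compounds were added after a 5 h preincubation, and the luminescent signal from continuous culture was measured repeatedly during 40 h treatment.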

[8] = A CellTox Green Cytotoxicity Assay to monitor cytotoxicity in HepG2 cells - 24 hour (AID 1224878); note: nearly all actives have a fitted effect of over 45% in size
How it was run: as §5

[9] = A CellTox Green Cytotoxicity Assay to monitor cytotoxicity in HepG2 cells - 40 hour (AID 1224879); note: nearly all actives have a fitted effect of over 40% in size; note: potency is the fitted concentration of half-maximal effect
How it was run: as §5

[10] = qHTS RealTime-Glo MT Cell Viability Assay in HEK293 cells - 0 hour (AID 1224880); note: top concentration of the series differs between compounds; nearly all actives have a fitted effect of over 45% in size
How it was run: as §3

[11] = A CellTox Green Cytotoxicity Assay to monitor cytotoxicity in HEK293 cells - 32 hour (AID 1224881); note: nearly all actives have a fitted effect of over 40% in size
How it was run: as §4

[12] = A CellTox Green Cytotoxicity Assay to monitor cytotoxicity in HepG2 cells - 0 hour (AID 1224882); note: nearly all actives have a fitted effect of over 35% in size
How it was run: as §5

[13] = A CellTox Green Cytotoxicity Assay to monitor cytotoxicity in HepG2 cells - 32 hour (AID 1224883); note: nearly all actives have a fitted effect of over 50% in size; note: potency is the fitted concentration of half-maximal effect
How it was run: as §5

[14] = A CellTox Green Cytotoxicity Assay to monitor cytotoxicity in HEK293 cells - 8 hour (AID 1224884); note: nearly all actives have a fitted effect of over 35% in size
How it was run: as §4

[15] = qHTS RealTime-Glo MT Cell Viability Assay in HepG2 cells - 16 hour (AID 1224885); note: nearly all actives have a fitted effect of over 50% in size
How it was run: as §6

[16] = qHTS RealTime-Glo MT Cell Viability Assay in HEK293 cells - 24 hour (AID 1224886)
How it was run: as §2

[17] = qHTS RealTime-Glo MT Cell Viability Assay in HEK293 cells - 8 hour (AID 1224887)
How it was run: as §3

[18] = A CellTox Green Cytotoxicity Assay to monitor cytotoxicity in HEK293 cells - 16 hour (AID 1224888); note: nearly all actives have a fitted effect of over 35% in size
How it was run: as §4

[19] = qHTS RealTime-Glo MT Cell Viability Assay in HepG2 cells - 0 hour (AID 1224889); note: nearly all actives have a fitted effect of over 50% in size
How it was run: as §6

[20] = A CellTox Green Cytotoxicity Assay to monitor cytotoxicity in HEK293 cells - 40 hour (AID 1224871); note: nearly all actives have a fitted effect of over 45% in size
How it was run: as §4

Structure (SMILES) | Potency [1] | Potency [2] | Potency [3] | max response [4] | Potency [5] | Potency [6] | Potency [7] | Potency [8] | Potency [9] | Potency [10] | Potency [11] | Potency [12] | Potency [13] | Potency [14] | Potency [15] | Potency [16] | Potency [17] | Potency [18] | Potency [19] | Potency [20]
NCCc1ccc(O)c(O)c1 | inactive | inactive | inactive | -0.912% (inactive) and 5.76% (inactive) | inactive | inactive | inactive | inactive | inactive | inactive | inactive | inactive | inactive | inactive | inactive | inactive | inactive | inactive | inactive | 
Cc1cc(Cc2ccc(N)c(C)c2)ccc1N | inactive | inactive | inactive | -20.5% (inactive) and -29% (inactive) | inactive | inactive | inactive | inactive | inactive | inactive | inactive | inactive | inactive | inactive | inactive | inactive | inactive | inactive | inactive | 
Clc1ccc(Cl)c(Cl)c1Cl | inactive | inactive | inactive | 0.667% (inactive) and -4.21% (inactive) | inactive | inactive | inactive | inactive | inactive | inactive | inactive | inactive | inactive | inactive | inactive | inactive | inactive | inactive |  | 
O=S(=O)(O)c1cc(S(=O)(=O)O)c2c(N=Nc3ccccc3)c(O)ccc2c1 | inactive | inactive | inactive | -20.2% (inactive) | inactive |  | inactive | inactive | inactive | inactive | inactive | inactive | inactive | inactive | inactive | inactive | inactive | inactive | inactive | 
CCOC(=O)/C=C\C(=O)OCC |  | inactive | inactive | 0.421% (inactive) and 21.2% (inactive) | inactive | inactive | inactive | inactive | inactive | inactive | inactive | inactive | inactive | inactive | inactive | inactive | inactive | inactive | inactive | inactive
NCc1cccc(CN)c1 |  | inactive | inactive | -20.2% (inactive) and 8.99% (inactive) |  | inactive | inactive | inactive | inactive | inactive |  | inactive | inactive | inactive | inactive | inactive | inactive | inactive | inactive | 
CC(=O)Nc1ccc(C(=O)O)cc1 |  | inactive | inactive | 0.373% (inactive) and -0.782% (inactive) | inactive |  | inactive | inactive | inactive | inactive | inactive | inactive | inactive | inactive | inactive | inactive | inactive | inactive | inactive | 
O=[N+]([O-])C(CO)(CO)CO |  | inactive | inactive | 10.8% (inactive) | inactive | inactive | inactive | inactive | inactive | inactive | inactive |  | inactive | inactive | inactive | inactive | inactive | inactive | inactive | 
C=CC(=O)OCCCCCCCC(C)C |  | inactive | inactive | 4.58% (inactive) and 25.2% (inactive) | inactive |  | inactive | inactive | inactive | inactive | inactive | inactive | inactive | inactive | inactive | inactive | inactive | inactive |  | inactive
CC1CC(OC(=O)c2ccccc2O)CC(C)(C)C1 (stereo unspecified) |  | inactive | inactive | -10.4% (inactive) and -7.39% (inactive) and -13.1% (inactive) | inactive | inactive | inactive | inactive | inactive | inactive | inactive |  | inactive | inactive | inactive | inactive | inactive | inactive | inactive | 
CC(C)(CO)COC(=O)C(C)(C)CO |  | inactive | inactive | 0.943% (inactive) and 3.19% (inactive) | inactive | inactive | inactive | inactive | inactive | inactive | inactive | inactive | inactive | inactive | inactive | inactive | inactive | inactive | inactive | 
CC1=C(CC(=O)O)c2cc(F)ccc2/C1=C\c1ccc(S(C)=O)cc1 (stereo unspecified) |  | inactive | inactive | 14% (inactive) and 12.3% (inactive) | inactive |  | inactive | inactive | inactive | inactive | inactive | inactive | inactive | inactive | inactive | inactive | inactive | inactive | inactive | inactive
O=C(O)c1ccc([N+](=O)[O-])cc1 |  | inactive | inactive | 2.62% (inactive) and 0.789% (inactive) | inactive | inactive | inactive | inactive | inactive | inactive | inactive |  | inactive | inactive | inactive | inactive | inactive | inactive |  | inactive
C[C@@H]1O[C@@H](OC[C@H]2O[C@@H](Oc3c(-c4ccc(O)c(O)c4)oc4cc(O)cc(O)c4c3=O)[C@H](O)[C@@H](O)[C@@H]2O)[C@H](O)[C@H](O)[C@H]1O |  | inactive | inactive | -1.83% (inactive) and 0.783% (inactive) | inactive | inactive | inactive | inactive | inactive | inactive | inactive | inactive | inactive | inactive | inactive | inactive | inactive | inactive |  | 
O=C(c1ccc(O)cc1)c1ccc(O)cc1O |  | inactive | inactive | -21.4% (inactive) | inactive | inactive | inactive | inactive | inactive | inactive | inactive | inactive | inactive | inactive | inactive | inactive | inactive | inactive | inactive | inactive
CCCCCCCCCCC=CC1CC(=O)OC1=O (stereo unspecified) |  | inactive | inactive | 0.806% (inactive) and -0.583% (inactive) | inactive | inactive | inactive | inactive | inactive | inactive | inactive |  | inactive | inactive | inactive | inactive | inactive | inactive | inactive | inactive
Cc1cc(=O)[nH]c(C(C)C)n1 |  | inactive | inactive | 1.9% (inactive) and -0.481% (inactive) | inactive | inactive | inactive | inactive | inactive | inactive | inactive |  | inactive | inactive | inactive | inactive | inactive | inactive |  | 
C=C(C#N)C(=O)OCC |  | inactive | inactive | -3.09% (inactive) and 0.0188% (inactive) | inactive |  | inactive | inactive | inactive | inactive | inactive |  | inactive | inactive | inactive | inactive | inactive | inactive | inactive | 
CNC[C@H](O)[C@@H](O)[C@H](O)[C@H](O)CO |  | inactive | inactive | 8.02% (inactive) and 0.166% (inactive) | inactive |  | inactive | inactive | inactive | inactive | inactive | inactive | inactive | inactive | inactive | inactive | inactive | inactive | inactive | inactive
CC(C)(C)C(=O)C1C(=O)c2ccccc2C1=O |  | inactive | inactive | -29.9% (inactive) and -11.1% (inactive) | inactive | inactive | inactive | inactive | 54.4 µM (active) and inactive | inactive | inactive | inactive | 54.4 µM (active) and inactive | inactive | inactive | inactive | inactive | inactive | inactive | 
CCOC(=O)[C@H](CCc1ccccc1)N[C@@H](C)C(=O)N1Cc2ccccc2C[C@H]1C(=O)O |  | inactive | inactive | -0.607% (inactive) and -1.19% (inactive) | inactive | inactive | inactive | inactive | inactive | inactive | inactive | inactive | inactive | inactive | inactive | inactive | inactive | inactive | inactive | inactive
